Assay results taken from PubChem BioAssay (EPA / NIEHS).
Records with an inconclusive call do not appear. Some structures have more than one record in an assay (separate samples or runs), and their calls can disagree. Activity calls are given as the source filed them. How the source made its calls: active means hit-call score of the fitted dose curve at least 0.9, where 1 is the maximum; inconclusive means response in the unintended direction; inactive means score below 0.9.

Target: human Vitamin D Receptor (VDR), VDR (gene 7421) (UniProt P11473)
Test: ATG_VDR_TRANS: Attagene TRANS-FACTORIAL HepG2 Assay for human Vitamin D Receptor (VDR) (AID 2283022)
Description: ATG_TRANS is a cell-based, multiplexed-readout assay that uses HepG2, a human liver cell line, with measurements taken at 24 hours after chemical dosing in a 24-well plate.ATG_VDR_TRANS is one of 30 assay component(s) measured or calculated from the ATG_TRANS assay. It is designed to make measurements of mRNA induction, a form of inducible reporter, as detected with fluorescence intensity signals by Reverse transcription polymerase chain reaction (RT-PCR) and Capillary electrophoresis technology.Data from the assay component ATG_VDR_TRANS was analyzed into 1 assay endpoint. This assay endpoint, ATG_VDR_TRANS, was analyzed in the positive analysis fitting direction relative to DMSO as the negative control and baseline of activity. Using a type of inducible reporter, measures of mRNA for gain-of-signal activity can be used to understand the reporter gene at the transcription factor-level as they relate to the gene VDR. Furthermore, this assay endpoint can be referred to as a primary readout, because this assay has produced multiple assay endpoints where this one serves a reporter gene function. To generalize the intended target to other relatable targets, this assay endpoint is annotated to the nuclear receptor intended target family, where the subfamily is non-steroidal.
Human liver HepG2 cells are transiently transfected with multiple reporter transcription units (MRTUs) in 6-well plates using FuGene 6 reagent (Roche; 3 ml FuGene/1 mg DNA). The MRTU constructs are regulated by a cis-regulating element (promoter). […] A major difference between the CIS and TRANS system is that in CIS activities of endogenous TFs are measured, whereas the TRANS assay evaluates changes in activities of exogenous, chimeric NR-Gal4 proteins. […] At the end of 24 hour incubation, total RNA was isolated using TriZol reagent (Invitrogen). The isolated RNA is then reverse-transcribed using oligo(dT) primer and Mo-MLV reverse transcriptase (Invitrogen) with DNAse I (Ambion) treatment for 30 min. The one-tenth of the produced cDNA was amplified by PCR using Taq DNA polymerase (Invitrogen) and two reporter sequence-specific primers. The PCR products were fluorescently labeled by primer extension with 6-arboxyfluorescein (6-FAM) 5'-labeled reporter sequence-specific primer (2 min at 95 C, 20 s at 68 C and 10 min at 72 C) and these products were digested with 5U of HpaI (New England Biolabs) for 2h at 37 C. The fragments were purified using Qiaquick PCR columns (Qiagen), analyzed on an ABI 3130xL genetic analyzer (Applied Biosystems) with peak positions identified by using a set of X-rhodamine (ROX)-labeled MapMarker1000 molecular weight standards (BioVentures). The raw capillary electrophoresis data was processed using Attagraph software (Attagene).

Sequence of human Vitamin D Receptor (VDR), VDR (gene 7421) (P11473 whole entry, looked up): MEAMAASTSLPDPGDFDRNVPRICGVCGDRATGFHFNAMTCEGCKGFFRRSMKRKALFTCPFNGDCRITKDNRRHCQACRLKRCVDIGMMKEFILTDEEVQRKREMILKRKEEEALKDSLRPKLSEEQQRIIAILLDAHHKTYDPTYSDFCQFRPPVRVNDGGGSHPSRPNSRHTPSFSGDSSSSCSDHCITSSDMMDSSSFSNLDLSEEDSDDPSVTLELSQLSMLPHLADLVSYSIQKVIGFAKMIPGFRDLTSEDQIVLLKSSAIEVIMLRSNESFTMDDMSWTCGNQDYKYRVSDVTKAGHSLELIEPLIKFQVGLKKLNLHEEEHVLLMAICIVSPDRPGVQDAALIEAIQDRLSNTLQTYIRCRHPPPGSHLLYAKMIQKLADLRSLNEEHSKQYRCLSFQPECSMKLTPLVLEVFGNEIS

Row | Compound | outcome | AC50
1 | c1cc2ccc3cccc4ccc(c1)c2c34 | inactive | –
2 | CC(C)(O)C(=O)Nc1ccc([N+](=O)[O-])c(C(F)(F)F)c1 | inactive | –
3 | Cc1cc2c3c(c1)C(c1ccccc1)=N[C@@H](NC(=O)c1ccncc1)C(=O)N3CC2 | inactive | –
4 | CC(c1ccc(O)cc1)(c1ccc(O)cc1)c1ccc(O)cc1 | – | 17.7 µM (active)
5 | CCNc1nc(NC(C)C)nc(SC)n1 | inactive | –
6 | COS(=O)(=O)OC | inactive | –
7 | CC(C)(c1ccccc1)c1ccc(O)cc1 | inactive | –
8 | ClC1=C(Cl)[C@]2(Cl)[C@@H]3[C@@H](Cl)[C@H]4O[C@H]4[C@@H]3C1(Cl)C2(Cl)Cl | inactive | –
9 | Oc1c(Cl)c(Cl)c(Cl)c(Cl)c1Cl | inactive | 9.71 µM (active)
10 | CCOP(=S)(OCC)SCSC(C)(C)C | inactive | –
11 | CCC(=O)O[C@H]1CC[C@H]2[C@@H]3CCC4=CC(=O)CC[C@]4(C)[C@H]3CC[C@]12C | inactive | –
12 | C[C@]12CCC(=O)C=C1CC[C@@H]1[C@@H]2CC[C@@]2(C)[C@H]1CC[C@]2(C)O | inactive | –
13 | Cc1cc(O)ccc1Cl | inactive | –
14 | O=C(O)C(F)(F)C(F)(F)C(F)(F)C(F)(F)C(F)(F)C(F)(F)C(F)(F)C(F)(F)F | inactive | –
15 | Cc1cc(-c2ccc(N)c(C)c2)ccc1N | inactive | –
16 | Clc1ccc(Cl)cc1 | inactive | –
17 | ClC1=C(Cl)[C@]2(Cl)[C@@H]3[C@H]4C[C@H]([C@@H]5O[C@H]45)[C@@H]3[C@@]1(Cl)C2(Cl)Cl | inactive | –
18 | O=S(=O)(O)C(F)(F)C(F)(F)C(F)(F)C(F)(F)F | inactive | –
19 | CCCCCCCCCc1ccc(O)cc1 | inactive | –
20 | C1CC2OC2CC1C1CO1 (stereo not given) | inactive | –

Row | Compound | outcome | AC50
21 | O=C(N[C@H]1CN2CCC1CC2)c1cc2ccoc2cn1 | inactive | –
22 | C=CC(N)=O | inactive | –
23 | ClC1=C(Cl)[C@]2(Cl)[C@@H]3[C@@H]4C[C@@H]([C@H]5O[C@@H]45)[C@@H]3[C@@]1(Cl)C2(Cl)Cl | inactive | –
24 | Oc1ccc(C(c2ccc(O)cc2)(C(F)(F)F)C(F)(F)F)cc1 | inactive | –
25 | CCC(C)(CC)c1cc(NC(=O)c2c(OC)cccc2OC)on1 | inactive | –
26 | CN(C)CCO | inactive | –
27 | C=CC(=O)NCNC(=O)C=C | inactive | –
28 | Nc1ccc(-c2ccc(N)cc2)cc1 | inactive | –
29 | CC#Cc1cc(C)nc(Nc2ccccc2)n1 | inactive | –
30 | ClC(Cl)=C(c1ccc(Cl)cc1)c1ccc(Cl)cc1 | inactive | –
31 | COc1ccc(O)c(C(C)(C)C)c1 | inactive | –
32 | Cc1ccccc1O | inactive | –
33 | Clc1ccc(C(c2ccccc2Cl)C(Cl)(Cl)Cl)cc1 (stereo not given) | inactive | –
34 | Cc1cccc([N+](=O)[O-])c1 | inactive | –
35 | Cc1ccccc1CO[C@@H]1C[C@@]2(C(C)C)CC[C@]1(C)O2 | inactive | –
36 | CCSC(=O)N(CC)C1CCCCC1 | inactive | –
37 | O=S(=O)(O)C(F)(F)C(F)(F)C(F)(F)C(F)(F)C(F)(F)C(F)(F)F | inactive | –
38 | CO/C=C(/C(=O)OC)c1ccccc1COc1cccc(C(F)(F)F)n1 | inactive | –
39 | Cc1ccccc1[N+](=O)[O-] | inactive | –
